# PubChem BioAssay
# Calls of active or inactive are those of the source.
# Columns and labels:
# [1] = system: PRMT1 (protein arginine N-methyltransferase 1); assay: small molecules binding arginine methyltransferase PRMT1 – biochemical, small-molecule microarray, 635 nm fluorescence, primary screen (AID 1088); conditions: higher = more signal;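 note: binding of Prmt1 protein to compounds spotted on small-molecule microarray slides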
# [2] = growth effects on S. cerevisiae YJM789 – YJM789 clinical isolate, OD600, 24 h, basal, primary screen (AID 1089); conditions: higher = more signal, called active from +8 up or from −8 down;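 note: growth of clinical yeast isolate S. cerevisiae YJM 789 seeded 1000 cells per well; test concentration not given here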
# [3] = S. pombe growth modifiers, basal conditions – strain 972, OD600, 24 h, no modulator, primary screen (AID 1090);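 note: basal condition with compound alone and no growth modifier present; test concentration not given here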; conditions: S. pombe 972 growth, higher = more signal, called active from +8 up or from −8 down
# [4] = budding yeast growth modifiers under rapamycin – strain BY4716, OD600, 96 h, primary screen (AID 1091); note: test concentration not given here; conditions: S. cerevisiae BY4716 + rapamycin, higher = more signal, called active from +8 up or from −8 down
# [5] = molecular target: Torsin-1A-interacting protein 2 (Homo sapiens) (UniProt Q8NFQ8); assay: small molecules binding lysate-expressed LULL1 – cell lysate, human LULL1 lysate, 635/667 nm fluorescence, primary screen (AID 1092); conditions: small-molecule microarray, hLULL1 lysate binding, 635 nm fluorescence; higher = more signal;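 note: probe is lysate of COS7 cells overexpressing human LULL1; score merges per-feature 667 nm fluorescence with signal-to-noise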
# [6] = optical density change of DRC41 E. coli – strain DRC41, OD650, 24 h, E. coli filamentation project, primary screen (AID 1093);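 note: MC1000 strain lacking acrAB efflux and sulA so SOS filamentation is blocked; test concentration not given here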; conditions: E. coli DRC41 growth, higher = more signal, called active from +8 up or from −8 down
# [7] = probe aLefty2 binding to arrayed compounds – biochemical, biotinylated probe, 635/667 nm fluorescence, primary screen (AID 1094); conditions: small-molecule microarray, higher = more signal;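 note: score merges spot fluorescence near 667 nm with spot signal-to-noise ratio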
# [8] = system: Noggin (protein binding on small-molecule microarray); assay: small molecules binding Noggin protein – biochemical, 635/667 nm fluorescence, primary screen (AID 1095); conditions: 635 nm fluorescence, higher = more signal;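 note: score merges 667 nm feature fluorescence with signal to noise over triplicate slides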
# [9] = molecular target: Neurogenic locus notch homolog protein 3 (Homo sapiens) (UniProt Q9UM47); assay: small molecules binding NOTCH3 protein – biochemical, 635/667 nm fluorescence, primary screen (AID 1096); conditions: small-molecule microarray, 635 nm fluorescence, higher = more signal
# [10] = probe aEGFR binding to arrayed compounds – biochemical, biotinylated probe, 635/667 nm fluorescence, primary screen (AID 1097); conditions: small-molecule microarray, higher = more signal;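 note: probe is a biotinylated anti-EGFR antibody binding compounds printed on slides; score combines fluorescence near 667 nm and signal to noise of each spot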
# [11] = system: Plasmodium falciparum Sir2 (PF13_0152, Sir2A); assay: Plasmodium falciparum Sir2A binding compounds – biochemical, small-molecule microarray, 635 nm fluorescence, primary screen (AID 1098); conditions: fluorescence 635 nm, higher = more signal;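 note: score merges spot fluorescence intensity with its signal-to-noise ratio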
# [12] = probe aDKK1 binding to arrayed compounds – biochemical, biotinylated probe, 635/667 nm fluorescence, primary screen (AID 1099); conditions: small-molecule microarray, higher = more signal;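 note: score merges 667nm spot fluorescence with signal to noise across triplicate slides; reference of the scale not given here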
# [13] = probe aCHRDL2 binding to arrayed compounds – biochemical, biotinylated probe, 635/667 nm fluorescence, primary screen (AID 1100); conditions: small-molecule microarray, higher = more signal
# [14] = change in splice reporter luminescence, either direction, cell-based, HEK293, spliceosome inhibition project, primary screen (AID 1101); conditions: HEK293 splicing luciferase reporter, 24 h, higher = more signal, called active from +8 up or from −8 down;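 note: HEK293 cells carrying a splicing-competent luciferase reporter gene; test concentration not given here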
# [15] = molecular target: Fibroblast growth factor 10 (Homo sapiens) (UniProt O15520); assay: compounds binding fibroblast growth factor 10 – biochemical, small-molecule microarray, 635 nm fluorescence, primary screen (AID 1102); conditions: FGF10 binding, fluorescence 635 nm, higher = more signal
# [16] = system: glycogen synthase kinase-3 (GSK3A per assay name; protocol says GSK3B); assay: compounds binding glycogen synthase kinase-3 – biochemical, small-molecule microarray, 635 nm fluorescence, GSK3A, primary screen (AID 1103); conditions: fluorescence 635 nm, higher = more signal; note: the record names both GSK3A and GSK3B
# [17] = molecular target: Epidermal growth factor receptor (Homo sapiens) (UniProt P00533); assay: compounds binding epidermal growth factor receptor – biochemical, small-molecule microarray, 635 nm fluorescence, primary screen (AID 1104); conditions: EGFR binding, higher = more signal;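 note: score merges 667 nm emission intensity with spot signal to noise over triplicate slides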
# [18] = molecular target: Follistatin-related protein 3 (Homo sapiens) (UniProt O95633); assay: compounds binding follistatin-related protein 3 – biochemical, small-molecule microarray, 635 nm fluorescence, primary screen (AID 1105); conditions: FSTL3 binding, higher = more signal;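 note: score merges emission near 667 nm and signal to noise per printed spot across three slides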
# [19] = molecular target: Dickkopf-related protein 1 (Homo sapiens) (UniProt O94907); assay: small molecules binding DKK1 protein – biochemical, small-molecule microarray, 635 nm fluorescence scan, primary screen (AID 1106); conditions: higher = more signal;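 note: score merges emission near 667 nm with signal to noise over three replicate slides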
# [20] = system: Inhibin beta A chain (activin A); assay: small molecules binding activin A – biochemical, small-molecule microarray, 635 nm fluorescence scan, primary screen (AID 1107); conditions: INHBA, higher = more signal;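 note: mouse activin A protein probed at 4.33 µg/mL on printed slides; score merges bound-protein fluorescence near 667 nm with spot signal-to-noise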
# Sequence of Epidermal growth factor receptor (Homo sapiens) (P00533 whole entry, looked up): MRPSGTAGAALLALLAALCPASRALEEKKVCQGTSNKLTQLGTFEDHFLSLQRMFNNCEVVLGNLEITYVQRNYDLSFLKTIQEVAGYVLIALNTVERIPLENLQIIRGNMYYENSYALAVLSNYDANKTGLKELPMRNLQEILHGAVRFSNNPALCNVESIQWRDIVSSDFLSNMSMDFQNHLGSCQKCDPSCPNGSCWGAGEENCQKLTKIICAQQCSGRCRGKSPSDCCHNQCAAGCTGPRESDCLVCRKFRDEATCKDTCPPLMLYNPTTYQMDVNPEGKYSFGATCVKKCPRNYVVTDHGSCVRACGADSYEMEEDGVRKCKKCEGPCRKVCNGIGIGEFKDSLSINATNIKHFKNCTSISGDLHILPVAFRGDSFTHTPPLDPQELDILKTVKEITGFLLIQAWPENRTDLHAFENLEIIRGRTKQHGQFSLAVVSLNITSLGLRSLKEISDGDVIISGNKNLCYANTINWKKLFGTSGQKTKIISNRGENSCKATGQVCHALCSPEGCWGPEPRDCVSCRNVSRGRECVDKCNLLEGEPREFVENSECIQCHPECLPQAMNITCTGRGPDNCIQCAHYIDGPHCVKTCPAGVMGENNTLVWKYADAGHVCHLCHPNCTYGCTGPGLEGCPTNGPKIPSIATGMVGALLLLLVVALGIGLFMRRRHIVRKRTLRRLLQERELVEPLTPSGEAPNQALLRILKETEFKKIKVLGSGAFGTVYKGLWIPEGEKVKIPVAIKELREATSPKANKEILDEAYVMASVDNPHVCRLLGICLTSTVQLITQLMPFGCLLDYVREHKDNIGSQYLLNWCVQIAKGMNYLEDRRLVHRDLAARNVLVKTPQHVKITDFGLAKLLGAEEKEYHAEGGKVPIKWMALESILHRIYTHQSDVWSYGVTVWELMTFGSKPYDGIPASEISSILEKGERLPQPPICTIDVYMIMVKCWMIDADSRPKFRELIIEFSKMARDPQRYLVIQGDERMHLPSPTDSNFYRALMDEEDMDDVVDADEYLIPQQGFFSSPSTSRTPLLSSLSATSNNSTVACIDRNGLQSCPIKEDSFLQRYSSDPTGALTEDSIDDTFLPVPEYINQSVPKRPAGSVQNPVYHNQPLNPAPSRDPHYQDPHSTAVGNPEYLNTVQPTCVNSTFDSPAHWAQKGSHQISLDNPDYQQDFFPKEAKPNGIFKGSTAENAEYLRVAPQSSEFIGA
# Sequence of Fibroblast growth factor 10 (Homo sapiens) (O15520 whole entry, looked up): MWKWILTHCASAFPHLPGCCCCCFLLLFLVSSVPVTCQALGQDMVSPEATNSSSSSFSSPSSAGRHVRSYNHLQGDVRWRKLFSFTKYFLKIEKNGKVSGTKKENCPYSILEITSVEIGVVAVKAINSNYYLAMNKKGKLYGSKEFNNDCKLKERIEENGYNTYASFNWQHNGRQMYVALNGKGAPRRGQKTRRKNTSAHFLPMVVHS
# Sequence of Dickkopf-related protein 1 (Homo sapiens) (O94907 whole entry, looked up): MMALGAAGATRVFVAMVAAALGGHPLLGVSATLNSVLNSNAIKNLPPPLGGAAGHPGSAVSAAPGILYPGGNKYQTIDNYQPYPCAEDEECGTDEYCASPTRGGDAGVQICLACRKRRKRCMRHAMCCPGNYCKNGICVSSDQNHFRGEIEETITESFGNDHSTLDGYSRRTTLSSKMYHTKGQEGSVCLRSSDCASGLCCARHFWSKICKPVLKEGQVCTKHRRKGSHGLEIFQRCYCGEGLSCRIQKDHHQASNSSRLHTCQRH
# Sequence of Follistatin-related protein 3 (Homo sapiens) (O95633 whole entry, looked up): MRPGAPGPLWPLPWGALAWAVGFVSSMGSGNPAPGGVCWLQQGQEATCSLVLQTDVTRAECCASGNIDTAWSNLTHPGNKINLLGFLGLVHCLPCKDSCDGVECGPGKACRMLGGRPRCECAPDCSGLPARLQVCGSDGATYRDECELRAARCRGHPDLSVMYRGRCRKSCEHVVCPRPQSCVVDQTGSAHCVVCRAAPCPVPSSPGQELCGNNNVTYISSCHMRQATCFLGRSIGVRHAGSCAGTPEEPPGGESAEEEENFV
# Sequence of Neurogenic locus notch homolog protein 3 (Homo sapiens) (Q9UM47 whole entry, looked up): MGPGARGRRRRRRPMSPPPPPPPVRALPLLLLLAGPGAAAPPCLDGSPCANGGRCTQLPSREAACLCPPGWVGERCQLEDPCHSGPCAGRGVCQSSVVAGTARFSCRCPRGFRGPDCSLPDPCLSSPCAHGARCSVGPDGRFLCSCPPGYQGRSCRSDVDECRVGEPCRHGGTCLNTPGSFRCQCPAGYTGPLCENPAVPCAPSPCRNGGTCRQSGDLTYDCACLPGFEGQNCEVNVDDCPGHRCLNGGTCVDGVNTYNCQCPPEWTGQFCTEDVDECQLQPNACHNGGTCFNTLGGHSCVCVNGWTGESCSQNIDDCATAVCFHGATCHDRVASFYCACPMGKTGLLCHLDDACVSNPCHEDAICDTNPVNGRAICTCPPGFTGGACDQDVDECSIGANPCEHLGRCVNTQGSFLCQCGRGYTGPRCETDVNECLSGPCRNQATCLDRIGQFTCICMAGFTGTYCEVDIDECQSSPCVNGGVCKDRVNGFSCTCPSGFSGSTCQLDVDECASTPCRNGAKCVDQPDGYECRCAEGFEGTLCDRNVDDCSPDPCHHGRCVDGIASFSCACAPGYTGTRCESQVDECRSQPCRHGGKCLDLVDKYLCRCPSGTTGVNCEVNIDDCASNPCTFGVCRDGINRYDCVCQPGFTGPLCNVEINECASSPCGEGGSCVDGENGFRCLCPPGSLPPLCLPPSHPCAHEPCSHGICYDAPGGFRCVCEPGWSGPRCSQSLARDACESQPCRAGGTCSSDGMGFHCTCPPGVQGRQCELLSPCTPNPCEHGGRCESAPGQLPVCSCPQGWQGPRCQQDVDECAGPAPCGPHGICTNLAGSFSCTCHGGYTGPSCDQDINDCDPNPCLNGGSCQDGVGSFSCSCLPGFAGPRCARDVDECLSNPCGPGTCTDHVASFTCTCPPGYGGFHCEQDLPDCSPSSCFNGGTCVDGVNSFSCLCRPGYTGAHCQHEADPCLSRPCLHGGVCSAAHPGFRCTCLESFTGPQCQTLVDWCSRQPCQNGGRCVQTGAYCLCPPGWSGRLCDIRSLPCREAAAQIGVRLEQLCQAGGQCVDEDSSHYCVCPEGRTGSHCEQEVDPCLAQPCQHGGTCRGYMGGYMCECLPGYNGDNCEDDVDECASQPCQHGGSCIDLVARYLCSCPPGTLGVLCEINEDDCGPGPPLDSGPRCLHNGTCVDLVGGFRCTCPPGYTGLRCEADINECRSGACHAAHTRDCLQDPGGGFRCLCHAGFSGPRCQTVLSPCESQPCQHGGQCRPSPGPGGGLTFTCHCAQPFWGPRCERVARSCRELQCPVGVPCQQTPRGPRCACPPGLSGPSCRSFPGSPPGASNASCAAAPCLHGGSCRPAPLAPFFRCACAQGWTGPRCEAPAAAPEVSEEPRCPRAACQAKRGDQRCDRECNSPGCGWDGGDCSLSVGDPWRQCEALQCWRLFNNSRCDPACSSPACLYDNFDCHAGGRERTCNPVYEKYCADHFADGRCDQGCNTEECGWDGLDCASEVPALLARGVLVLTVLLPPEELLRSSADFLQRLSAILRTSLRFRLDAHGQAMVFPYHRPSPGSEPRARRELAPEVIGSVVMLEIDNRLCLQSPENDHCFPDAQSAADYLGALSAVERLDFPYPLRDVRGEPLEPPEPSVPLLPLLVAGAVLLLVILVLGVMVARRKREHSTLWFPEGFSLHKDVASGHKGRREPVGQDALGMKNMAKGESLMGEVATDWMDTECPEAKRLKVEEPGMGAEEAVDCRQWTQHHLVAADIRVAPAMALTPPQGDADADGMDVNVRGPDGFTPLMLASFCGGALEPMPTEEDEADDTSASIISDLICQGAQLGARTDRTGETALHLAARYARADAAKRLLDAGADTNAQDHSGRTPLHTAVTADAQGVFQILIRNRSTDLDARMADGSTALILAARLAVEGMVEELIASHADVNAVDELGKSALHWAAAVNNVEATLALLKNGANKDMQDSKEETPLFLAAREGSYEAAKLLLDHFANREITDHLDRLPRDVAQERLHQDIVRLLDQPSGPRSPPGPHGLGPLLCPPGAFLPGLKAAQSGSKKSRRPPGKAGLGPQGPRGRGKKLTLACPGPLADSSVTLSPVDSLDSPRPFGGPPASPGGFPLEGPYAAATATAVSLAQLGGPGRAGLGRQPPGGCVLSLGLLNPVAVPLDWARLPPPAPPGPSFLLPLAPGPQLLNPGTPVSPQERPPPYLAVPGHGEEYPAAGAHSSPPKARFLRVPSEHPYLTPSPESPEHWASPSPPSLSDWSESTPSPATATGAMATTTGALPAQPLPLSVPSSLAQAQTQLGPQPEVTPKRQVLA
# Sequence of Torsin-1A-interacting protein 2 (Homo sapiens) (Q8NFQ8 whole entry, looked up): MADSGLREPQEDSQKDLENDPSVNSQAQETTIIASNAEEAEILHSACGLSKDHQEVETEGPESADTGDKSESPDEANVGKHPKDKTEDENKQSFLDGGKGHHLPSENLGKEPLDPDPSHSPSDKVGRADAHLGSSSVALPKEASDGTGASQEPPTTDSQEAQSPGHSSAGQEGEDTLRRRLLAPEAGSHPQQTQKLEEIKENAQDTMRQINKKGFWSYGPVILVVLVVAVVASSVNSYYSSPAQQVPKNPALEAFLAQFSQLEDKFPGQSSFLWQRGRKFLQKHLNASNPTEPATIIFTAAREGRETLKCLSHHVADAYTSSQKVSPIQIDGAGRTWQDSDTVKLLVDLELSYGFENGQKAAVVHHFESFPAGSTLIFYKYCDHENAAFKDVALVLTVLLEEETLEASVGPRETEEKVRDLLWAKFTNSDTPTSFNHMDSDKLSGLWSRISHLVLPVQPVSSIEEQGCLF
SMILES,composite z-score [1],z-score [2],z-score [3],z-score [4],composite z-score [5],z-score [6],composite z-score [7],composite z-score [8],composite z-score [9],composite z-score [10],composite z-score [11],composite z-score [12],composite z-score [13],z-score [14],composite z-score [15],composite z-score [16],composite z-score [17],composite z-score [18],composite z-score [19],composite z-score [20]
O=C1C[C@@](C(=O)NCc2ccccc2)(c2ccc([N+](=O)[O-])cc2)[C@@H](c2ccc(CO)cc2)N1CC12CC3CC(CC(C3)C1)C2,1.54,0.893 (inactive),0.639 (inactive),8.2 (active),2.39,0.657 (inactive),-0.0965,1.52,1.15,-0.166,1.62,-0.387,-0.371,-0.859 (inactive),1.06,1.13,0.385,0.837,0.0703,0.0162
CS(=O)(=O)CCOC(=O)C1=CC(CCCO)=CC(C2CC2)N(Cc2cc3c(cc2Br)OCO3)C=C1C(=O)OCCS(C)(=O)=O (stereo not given),1.37,-0.955 (inactive),-1.87 (inactive),-1.32 (inactive),1.84,0.102 (inactive),0.0723,0.39,0.533,0.0423,0.405,0.049,0.49,1.22 (inactive),0.615,0.28,-0.0183,0.258,0.322,1.33
CC(C)NC(=O)[C@@H]1c2ccccc2C(=O)N(C(C)C)[C@H]1c1ccc(CO)cc1,1.44,0.549 (inactive),0.458 (inactive),0.386 (inactive),2.99,1.36 (inactive),-0.0478,-1.94,-0.715,-0.44,-0.509,-0.29,0.91,-0.0664 (inactive),-0.633,0.134,-1,-0.994,-1.72,-0.751
COc1cc(OC)c(C(O)C2C=CC3C(=O)NC(=O)C3N2Nc2ccccn2)cc1Br (stereo not given),1.49,-0.0137 (inactive),-0.289 (inactive),0.204 (inactive),0.645,-0.564 (inactive),0.0917,0.458,0.716,0.131,0.968,0.615,0.483,0.893 (inactive),0.689,0.398,0.807,0.835,0.815,0.811
CCOC(=O)C[C@H]1[C@H](OC(=O)c2ccc(C(=O)c3ccccc3)cc2)[C@@H](NC(=O)c2ccccc2)c2cc(OCCCO)ccc2N1C(=O)c1ccccc1,0.844,-0.178 (inactive),0.801 (inactive),-0.536 (inactive),1.72,-0.448 (inactive),-0.0154,0.508,1.01,0.121,0.576,0.188,-0.0053,0.0733 (inactive),0.656,0.0643,0.168,0.84,0.112,0.136
COc1ccc([C@H]2C[C@H]3C(I)=C[C@@H]2C(=O)[C@]32CO2)cc1,-0.639,-1.61 (inactive),-15.3 (active),-1.79 (inactive),-0.83,1.6 (inactive),-0.161,0.387,0.816,-0.135,0.802,0.168,-0.206,-0.568 (inactive),0.66,-0.611,-0.0989,0.926,0.726,0.508
CCOC(=O)C1=CC[C@@H](c2ccc(C(F)(F)F)cc2)N(S(=O)(=O)c2ccc(C)cc2)[C@H]1c1ccccc1,1.49,-0.641 (inactive),-0.482 (inactive),0.363 (inactive),2.92,-0.617 (inactive),0.285,0.496,1.05,0.208,0.544,1,1.12,-2.54 (inactive),0.485,1.31,-0.0946,0.799,-0.305,-0.0699
[N-]=[N+]=Nc1ccccc1C[C@@]1(C(=O)N2CCCCC2)N=C(c2ccc(OCCCO)cc2)O[C@@H]1c1ccccc1N=[N+]=[N-],0.919,-1.16 (inactive),0.123 (inactive),1.18 (inactive),2.45,0.799 (inactive),0.605,0.169,0.884,0.29,0.95,1.32,1.32,0.766 (inactive),0.914,1.05,0.105,0.673,-0.0252,1.59
COCCCNC(=O)[C@@]1(Cc2ccccc2CN=[N+]=[N-])N=C(c2ccc(OCCCO)cc2)O[C@H]1c1ccccc1CN=[N+]=[N-],1.24,-2.06 (inactive),-1.07 (inactive),26.7 (active),3.34,1.71 (inactive),0.239,0.406,0.885,-0.067,1.25,0.616,1.09,-1.51 (inactive),1.43,0.186,-0.334,0.299,-0.629,0.849
NC(=O)N1C(=O)C2C(C1=O)C1C=C(CCCO)C2C(C2CC2)N1Cc1cc2c(cc1Br)OCO2 (stereo not given),-0.918,-1.07 (inactive),-0.435 (inactive),-1.22 (inactive),1.36,-0.331 (inactive),-0.0778,-0.0543,0.325,-0.13,-0.267,-0.165,0.32,0.901 (inactive),-0.395,-0.645,-0.376,-0.252,-0.891,0.943
